Assay results: PubChem BioAssay
“And” between values parts separate entries of the source, which are not always exact repeats. Identical values can stand only once. The source made the active and inactive calls. Cut-off read from the data, not from the text of the source, unless noted: active = parasite load remaining mostly below about 12% (no sharp cut-off); inactive = mostly above about 10%.

What was measured:
[1] = P. berghei load reduction in hepatocytes – cell-based, HepG2, luciferase luminescence, HepG2 viability, primary screen (AID 624349);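 note: 100% = mean of DMSO negative control wells on the same plate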; conditions: P. berghei liver stage in HepG2, luciferase luminescence, concentration not given here; parasite load remaining: stronger effect = lower value; viability: measured here: HepG2 viability without parasites
[2] = Wnt pathway potentiators raising nuclear beta-catenin – imaging, WNT3A-conditioned medium, mouse C2C12, NPC library, primary screen (AID 1117326; in the data active = nuclear beta-catenin stimulation mostly above about 4.2%, no sharp cut-off; inactive = mostly below about 10%; note: reference of the scale not given here); conditions: stronger effect = higher value
[3] = stimulators of insulin release from INS-1E, primary screen, cell-based, 5 mM glucose, NPC library (AID 1117329;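 active = compound raises insulin release from rat beta cells at 5 mM glucose, no numeric limit stated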; note: reference of the scale not given here); conditions: rat INS-1E insulin secretion, at 10 µM, stronger effect = higher value
[4] = growth inhibition of GSK3B-pretreated HCT116 cells – cell-based, CellTiter-Glo, 0.2 to 20 µM (AID 1117336;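 active = compounds lowering colon cancer cell viability after pretreatment blocking the GSK3B kinase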); conditions: HCT116 viability after GSK3B inhibitor, at 20 µM, stronger effect = higher value
[5] = inhibition of endothelial tube formation, primary screen, imaging, VEGF stimulated, CD31 staining, tube area, NPC library (AID 1117340;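 active = compound that reduces growth-factor-driven endothelial tube area in a mixed cell culture, no cutoff stated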); conditions: VEGF-stimulated ADSC/ECFC co-culture, at 10 µM, stronger effect = higher value
[6] = GLP1 release stimulators, primary, NCI-H716, NPC library (AID 1117341;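 active = compound raises GLP1 secretion from the human gut endocrine cells, with no numeric limit stated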; note: reference of the scale not given here); conditions: NCI-H716 cells, at 10 µM, stronger effect = higher value
[7] = HCT116 colon cancer cell growth inhibition, primary screen, CellTiter-Glo luminescence, NPC library (AID 1117342;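 active = compounds that lower survival of HCT116 colon cancer cells in the luminescence readout, no numeric limit stated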); conditions: at 20 µM (top of the series)
[8] = reduced SW480 viability measured with CellTiter-Glo, NPC library, primary (AID 1117343;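 active = compounds that lower viability of the colon cancer cells in the luminescence readout, with no numeric limit stated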); conditions: CellTiter-Glo luminescence; at 20 µM (top of the series)
[9] = NPC library primary testing for decreased DLD-1 cell viability via CellTiter-Glo (AID 1117346;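 active = compounds that lower survival of DLD-1 colon cancer cells in the luminescence readout, no cutoff given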); conditions: DLD-1 viability, CellTiter-Glo luminescence; at 20 µM (top of the series)
[10] = target: 6-phosphogluconate dehydrogenase, decarboxylating (Homo sapiens) (UniProt P52209); assay: inhibition of human phosphogluconate dehydrogenase – biochemical, recombinant enzyme, NADPH absorbance, primary screen (AID 1159550;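 active = at least 20% inhibition of 6-phosphogluconate dehydrogenase activity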); conditions: recombinant 6PGD, NADPH absorbance 341 nm; at 10 µM; stronger effect = higher value
6-phosphogluconate dehydrogenase, decarboxylating (Homo sapiens), sequence (P52209 whole entry, looked up): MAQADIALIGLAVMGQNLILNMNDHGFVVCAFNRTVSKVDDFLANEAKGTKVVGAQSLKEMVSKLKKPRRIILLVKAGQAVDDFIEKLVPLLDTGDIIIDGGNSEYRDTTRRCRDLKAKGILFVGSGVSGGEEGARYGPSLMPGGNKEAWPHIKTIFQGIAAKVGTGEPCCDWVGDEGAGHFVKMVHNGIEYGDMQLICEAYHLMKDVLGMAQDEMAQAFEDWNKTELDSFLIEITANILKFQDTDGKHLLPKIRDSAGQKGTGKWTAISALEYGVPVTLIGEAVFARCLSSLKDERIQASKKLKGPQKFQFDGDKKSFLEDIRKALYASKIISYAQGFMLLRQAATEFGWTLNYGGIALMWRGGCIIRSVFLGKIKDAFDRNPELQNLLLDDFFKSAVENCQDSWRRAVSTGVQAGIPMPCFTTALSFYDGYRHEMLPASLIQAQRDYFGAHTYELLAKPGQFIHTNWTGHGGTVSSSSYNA

CC(=O)Nc1ccc(S(=O)(=O)Nc2ccc([N+](=O)[O-])cc2)cc1
1.4%: nuclear beta-catenin stimulation ([2]; stimulation, at 2 µM)
inactive: parasite load remaining [1] 152% and 62.3% | nuclear beta-catenin stimulation ([2]; at 10 µM) 1.1% | insulin secretion stimulation [3] -0.2% | viability decrease [4] 9.9% | tube area decrease [5] 18.2% | GLP1 secretion stimulation [6] 3.6% | inhibition of viability [7] -1.57% | viability decrease (inhibition) [8] 11.5% | viability decrease (inhibition) [9] -3.8% | inhibition [10] 0.544%
92.2% and 117%: viability [1]

CCN(CC)CCNC(=O)c1cc(Br)c(N)cc1OC
93.9% and 89.2%: viability [1]
-1%: nuclear beta-catenin stimulation ([2]; stimulation, at 2 µM)
inactive: parasite load remaining [1] 69.3% and 155% | nuclear beta-catenin stimulation ([2]; at 10 µM) 3.8% | insulin secretion stimulation [3] -0.6% | viability decrease [4] -24.9% | tube area decrease [5] 15.9% | GLP1 secretion stimulation [6] 0.5% | inhibition of viability [7] -0.17% | viability decrease (inhibition) [8] -9.9% | viability decrease (inhibition) [9] -34.1% | inhibition [10] 12.4%

CCCOc1ccc2nc(NC(=O)OC)[nH]c2c1
active: nuclear beta-catenin stimulation ([2]; at 10 µM) 77% | tube area decrease [5] 107% | inhibition of viability [7] 57.5%
91% and 99.5% and 84%: viability [1]
inactive: parasite load remaining [1] 150% and 18.1% and 53.4% | insulin secretion stimulation [3] 1.2% | viability decrease [4] 27% | GLP1 secretion stimulation [6] -1.2% | viability decrease (inhibition) [8] 14.3% | viability decrease (inhibition) [9] 38.1% | inhibition [10] 2.75%
60.9%: nuclear beta-catenin stimulation ([2]; stimulation, at 2 µM)
